In PubChem BioAssay AID449764 (Southern Research Specialized Biocontainment Screening …, 2010):
About 1,700 (74%) of roughly 2,300 compounds were called active. How the calls were made is not given here. The set was probably picked from earlier hits. This is one part of the list. Results with a measured potency or affinity are listed apart.

test: Confirmatory growth inhibition assay, Mycobacterium tuberculosis H37Rv, absence of glycerol (AID 449764); conditions: no glycerol; series mostly up to 100 µM; inhibition: at the top concentration;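 further: growth read after 7 days of incubation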

SMILES	inhibition
Cc1nc2cc(C(F)(F)F)ccc2n1C1CCN(Cc2nnnn2Cc2ccc3c(c2)OCO3)CC1	1.25% (inactive)
Cc1ccc(NC2Sc3ccccc3NC2=O)cc1Cl (centres undefined)	-0.25% (inactive)
Cc1nc2sccn2c1-c1nc(-c2cc3ccccc3o2)cs1	10.1% (inactive)
Cc1ccc(-c2nnc(NCc3nc4ccccc4[nH]3)c3ccccc23)cc1S(=O)(=O)N1CCCCC1	5.89% (inactive)
Cn1ccnc1C(O)c1cc(C(C)(C)C)c(O)c(C(C)(C)C)c1 (centres undefined)	-3.4% (inactive)
COc1ccc(NC(=O)c2oc3ccc(S(=O)(=O)N4CCOCC4)cc3c2C)cc1	10% (inactive)
O=C(N/N=C/c1c(F)c(F)c(F)c(F)c1F)c1cccc(S(=O)(=O)N2CCOCC2)c1	-10.6% (inactive)
CC(C)(C)c1ccc(C2C3=C(CCCC3=O)NC3=C2C(=O)c2ccccc23)cc1 (centres undefined)	8.47% (inactive)
CC(C(=O)NC(=O)NC1CCCCC1)N(C)CC(=O)Nc1ccc(F)c(F)c1F (centres undefined)	10.7% (inactive)
Cc1ccccc1C(=O)Nc1ccc(-c2nc3ccc(C(=O)c4ccccc4)cc3[nH]2)cc1	-1.44% (inactive)
ClC1=C(Cl)C(Cl)=C(Cl)C1=C/C=C/c1ccccc1	5.26% (inactive)
CC(C)c1ccc2[nH]c(O)c(N=NC(=O)c3ccc(CSc4nncn4C)cc3)c2c1	-6.98% (inactive)
CCOc1ccc(NC(=O)CSc2cn[nH]n2)cc1	2.67% (inactive)
COC(=O)c1ccc(CSc2nc3cc(Cl)ccc3o2)cc1	-0.73% (inactive)
CCOC(=O)c1ccc(N=C2SC(C(=O)Nc3ccc(C(=O)O)cc3)CC(=O)N2Cc2cccs2)cc1 (centres undefined)	5.41% (inactive)
CCC(C)Nc1nc2c(C)cccn2c(=O)c1C=Nc1ccc(OC)cc1 (centres undefined)	-9.31% (inactive)
COc1ccc(NC2(c3ccc(Cl)cc3)C(=O)c3ccccc3C2=O)cc1	-3.05% (inactive)
COc1ccc(C(=O)NNc2ccccc2)cc1OC	5.15% (inactive)
CC(C)C(=O)Nc1cccc(-c2nc3ccccc3c(=O)o2)c1	15.6% (inactive)
Cn1c(=O)c2cc(NCc3ccccc3)nnc2n(C)c1=O	-9.62% (inactive)
Cc1ccc(C(=O)N2N=C(CC(C)C)CC2(O)C(F)(F)F)o1 (centres undefined)	-6.72% (inactive)
CCOc1ccc(N2CCc3c(C)nc(SC)nc32)cc1	11.8% (inactive)
CCOc1ccc(C2=Nc3ccc(Br)cc3C(c3ccc(N4CCOCC4)cc3)=NN2)cc1	7.94% (inactive)
Cc1nc(Nc2ccc(Cl)c(Cl)c2)sc1C(=O)Nc1ccccc1	19.2% (inactive)
Cc1ccc(NC(=O)c2ccc(CSc3nnc(C)s3)cc2)c(C)c1	-1.32% (inactive)
CCCCN(CC)c1nc(N)c2c(N)nc(OCC)cc2c1C#N	0.66% (inactive)
CC(C)C[C@H]1C(=O)N2CCC[C@H]2[C@]2(O)O[C@](NC(=O)C3C=C4c5cccc6[nH]c(Br)c(c56)C[C@H]4N(C)C3)(C(C)C)C(=O)N12 (some centres undefined)	15% (inactive)

SMILES	inhibition
O=C1N/C(=N\N=C\c2ccccn2)SC1Cc1cccc(SC(F)F)c1 (centres undefined)	-11.1% (inactive)
CCc1ccc(CCOc2ccc(CC3SC(=O)NC3=O)cc2)nc1 (centres undefined)	-2.88% (inactive)
FC(F)(F)c1ccc(N2CCOCC2)c(Nc2nc3ccccc3n3cnnc23)c1	-1.54% (inactive)
CSc1cc(-c2ccncc2)nc(-c2ccc(Cl)cc2)c1	16.4% (inactive)
CCCCN(CCCC)c1nc(-c2ccncc2)nc2ccccc12	-1.44% (inactive)
O/N=C/c1ccc2ccccc2c1	1.44% (inactive)
Cc1ccc2c(c1)C(c1ccc(N3CCOCC3)cc1)=NNC(c1cccs1)=N2	0.25% (inactive)
CCc1ccc(/C=C/C(=O)c2cc(Br)ccc(=O)c2O)cc1	-19.1% (inactive)
Cc1ccccc1-n1c(O)c(C=Nc2ccc3c(c2)OCO3)c(=O)[nH]c1=O	0.43% (inactive)
C=CCc1c(C)nc2ccc(C(=O)OCC)cc2c1Cl	10.8% (inactive)
CCn1c(SCC(=O)Nc2ccc3c(c2)oc2ccccc23)nnc1-c1ccc(N)cc1	4.98% (inactive)
O=S(=O)(c1ccc(Oc2ccc3oc4ccccc4c3c2)nc1)N1CCCC1	-0.11% (inactive)
COc1ccc(-c2cc(O)cc(O)c2)cc1	-6.99% (inactive)
CCCCCCOc1ccc(/C=C/C(=O)N2CCOCC2)cc1OC	3.43% (inactive)
CCCCOC1CC(c2ccc(OCc3ccc(OC)cc3)c(OC)c2)N(C)O1 (centres undefined)	7.75% (inactive)
O=[N+]([O-])/C=C/c1cn(Cc2ccccc2)c2ccccc12	16.7% (inactive)
Oc1ccc(/C=N/n2c3ccccc3c3ccccc32)cc1	8.46% (inactive)
Cc1ccc(Nc2nc(N)c([N+](=O)[O-])c(N3CCCC(C)C3)n2)cc1C (centres undefined)	10.2% (inactive)
Fc1cc(F)cc(Nc2nc(Cl)nc(NC3CCCC3)n2)c1	-2.21% (inactive)
COc1ccc(N/C(=C2\CCCC2=O)C2CCCCC2)cc1	8.32% (inactive)
COc1ccc(NC(=O)ON=C2c3ccccc3-c3ccccc32)cc1	5.91% (inactive)
CC(C)(C)c1ccc(-c2nc3[nH]c(=O)cc(NC(=O)c4ccco4)n3n2)cc1	-2.11% (inactive)
Cc1ccccc1C(=O)Nc1ccccc1C(=O)NCC(C)C	-7.13% (inactive)
O=C1NCCC/C1=N\Nc1ccc(Br)cc1	-6.4% (inactive)
CN1CCN(/N=C/c2c3ccccc3c(Cl)c3ccccc23)CC1	7.76% (inactive)
COc1ccccc1N1CCN(c2ccc(-c3ccccc3)nn2)CC1	2.99% (inactive)
COc1cc(C)ccc1OCCOc1c(C)cc(Cl)cc1Cl	14.7% (inactive)
